Assay results from the supplement of paper PMC3334620.
Over roughly 33,000 sequences, “E-score (-0.5 to 0.5)” has its median near -0.032; the highest 2% begin near 0.36. The full list was thinned out, with the highest values kept by preference.

Biological target: T1, Sko1 (UniProt Q02100)
T1 sequence: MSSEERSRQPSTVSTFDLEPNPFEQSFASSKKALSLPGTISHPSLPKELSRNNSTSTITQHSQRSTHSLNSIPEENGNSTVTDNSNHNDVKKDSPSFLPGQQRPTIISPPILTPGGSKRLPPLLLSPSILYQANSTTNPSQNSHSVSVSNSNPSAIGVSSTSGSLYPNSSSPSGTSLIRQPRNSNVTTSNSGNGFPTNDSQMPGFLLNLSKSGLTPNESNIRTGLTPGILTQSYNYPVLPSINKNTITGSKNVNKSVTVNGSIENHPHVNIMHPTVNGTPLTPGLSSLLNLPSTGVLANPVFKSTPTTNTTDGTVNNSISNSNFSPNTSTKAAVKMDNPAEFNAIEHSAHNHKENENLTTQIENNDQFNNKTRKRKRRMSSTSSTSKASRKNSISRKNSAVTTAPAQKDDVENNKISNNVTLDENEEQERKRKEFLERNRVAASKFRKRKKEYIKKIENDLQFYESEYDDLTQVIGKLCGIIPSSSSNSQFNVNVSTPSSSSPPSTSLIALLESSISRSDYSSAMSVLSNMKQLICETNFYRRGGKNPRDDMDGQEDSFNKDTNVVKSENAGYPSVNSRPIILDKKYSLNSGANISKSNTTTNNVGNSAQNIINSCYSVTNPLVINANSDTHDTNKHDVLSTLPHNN
Assay: PBM E-score (8-mer binding enrichment) (E-score (-0.5 to 0.5)); higher = stronger / more preferred TF binding
Settings: protein concentration: 200 nM; construct: GST-full length
How it was run: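 Yeast transcription factors carrying a GST tag, as full-length proteins or DNA-binding domains, were produced by PURExpress in vitro transcription/translation. About 100-200 nM protein was applied to universal all-10-mer Agilent arrays, double-stranded by primer extension on fresh or once-stripped slides. Bound protein was detected with fluorescent anti-GST, and scans were normalised with masliner. The Universal PBM Analysis Suite gave each ungapped eight-base word, pooled with its reverse complement, an E-score, a modified Wilcoxon-Mann-Whitney statistic.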

Sequence	PBM E-score
CTGGTGGA	-0.185
CGAGTTCA	0.00744
TACCCTGA	-0.126
CGTAATGC	0.454
CCCACGTC	0.402
ATTACGCC	0.338
CGTAACCC	0.289
ACGTCTTC	0.389
GGCGTATA	0.148
ATCATGAG	0.211
GTCGCGTA	0.363
GTGCATGA	0.133
GTCACGGA	0.126
CATGACGC	0.465
AGAAGCTG	-0.0693
CATCATAC	0.377
AACTACGC	0.305
ATGGCGTA	0.449
GAAACGCC	0.145
GTAATTAC	0.367
GCCACGCA	0.0845
CAGATGGA	-0.0703
AGATGACA	0.256
GGTCCCAC	-0.0859
AGATGTAA	0.256

Sequence	PBM E-score
AACGACGA	0.166
GGCCCAAC	-0.146
CGTCGAAA	0.247
ATGTCGTC	0.365
AGATTGAT	-0.0863
AAACGTAA	0.462
CTAAGATA	-0.023
CGCACTGA	0.0222
AACAGGTT	-0.0299
ATGTCATG	0.403
CGTGCGGC	0.00261
CGTGACCA	-0.0216
CCAACGTA	0.387
ATTTCGTC	0.343
CACATCAC	0.154
AAAACAGA	0.112
AATGTCGG	0.0603
TACACGGA	0.142
ACTTAGTG	0.00172
TACGTTGA	0.38
AAGATCGT	0.0795
CATCGAGA	0.0586
AGGGCCAG	-0.407
ATCGTATA	0.197
AACTACGA	0.198

Sequence	PBM E-score
ATATTTCG	0.235
CGCTGACC	-0.15
ACGACGAC	0.00819
AGTATACA	0.0979
ATACGTTC	0.374
CAGTGACG	0.408
AAGTGTCG	0.00605
CGTATACG	0.393
CGAGCAAG	-0.129
GATTCGTA	0.251
CTGGGTTC	-0.145
ACGTCCTC	0.206
AAGAAAAG	-0.011
CGCCAGGC	-0.227
AGACGCAA	0.258
TCCTAACA	0.0335
GCGTCATA	0.481
GGATGAAA	0.033
ACGCAACA	0.388
AATCGACG	0.295
ATAACGTA	0.461
GATCCTCC	-0.264
CACGTGAA	0.319
TAGATAGA	0.0341
ACGGTCGG	-0.28

Sequence	PBM E-score
ACACACGA	0.213
CACGTACA	0.389
CTCGTCTC	-0.19
GAACTCTA	-0.0173
CGACGACA	0.0871
ACTGACGG	-0.104
AAACGTCA	0.47
AATAATCT	0.125
AATACGAG	0.244
GCGACGAC	-0.08
ATACGCAC	0.389
CGTATTTA	0.419
ACTACGAC	0.181
CTTTTTAA	0.112
CACACGTC	0.446
GCAGCGGA	-0.11
CGGCGTGA	-0.0945
ATGAGTCC	0.0501
GAGAACCA	-0.127
GGAACGTA	0.289
GAAAAAAC	0.201
CAGTCGTC	0.0351
GTACGTCA	0.491
AGACGTCA	0.484
TGATTCAA	0.144

Sequence	PBM E-score
GCTCAAAC	-0.0717
CCGTCTGA	-0.224
AGGTTGTA	0.15
TCTACGCA	0.32
GGACATCA	0.205
GACTTTTA	0.0964
TCAGCCGA	-0.104
AAGTACGT	0.44
CTTTACGA	0.218
AAGTACAT	0.237
AACGTAGG	0.336
GAAATTAC	0.323
TGTAATAA	0.28
ACCTGAGC	0.0188
ATACGTAG	0.471
ATAATACA	0.208
GCCTTCCA	-0.222
ACTAACAG	0.0358
CCGGCCGG	-0.373
GCACAGGC	-0.115
AGAGCACC	-0.328
AGAGGGTA	-0.035
ACGCGTAG	0.259
CCACGTGG	0.177
CATTCGTA	0.317

Sequence	PBM E-score
ACTAAGTA	0.0919
CTTCAGCA	-0.0157
ATTAAGCG	0.0319
CAGCAGGC	-0.22
ATAACGCG	0.184
ATAAGAGA	0.0988
GCCTTAGC	-0.113
AAGTCACT	0.144
CCGACGAA	0.144
ACGTTACA	0.359
ATGGGCAA	-0.138
CCCGACGC	-0.148
AACACGAA	0.187
GCCACGTA	0.421
CTTACGTA	0.489
CCACGTAG	0.377
AGTATACG	0.267
CTAGAATC	-0.0473
CAGGTTTC	-0.0189
GGAAAACC	-0.128
CAATGACG	0.486
CGTTCAAC	0.112
GATACGGA	-0.0181
CTGCGTAA	0.397
AACGTTTC	0.199

Sequence	PBM E-score
CGTACATC	0.244
AGGTGAGG	-0.192
ATTGTGCA	0.076
CGTCACTA	0.445
GAGTAGCA	0.0153
ACTTTTGC	0.185
CATAAGCA	-0.085
CACACCCC	-0.208
TTTGCAAA	0.0584
AAGCGTAG	-0.0528
ACGCAGAC	0.0967
AAGTAGGC	-0.0531
AGACGTTA	0.283
ATATGCGC	0.0277
CAACGTGA	0.182
CTCCTTGA	-0.159
CGACGAAG	0.00357
ACCTGTAT	-0.105
ACGTAAGA	0.476
CCGTCACC	0.101
AACCGTAA	0.0957
AACTAACA	0.124
